HCV inhibitor: blocks hepatitis C virus; Potency, µM (series often up to 41.8 µM), for inactives: at the highest dose activity change, negative = inhibition, usual class: inhibitors; hit rate 3.4% among 340,000; Huh7.5.1 HCVcc-Cre infection, luciferase reporter, 44 h; also: potency is read from the fitted curve at half-maximal effect
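A cell-based infection assay in which seeded cells (1,000 per well) receive test compound after 4 h, are inoculated with HCVcc-Cre at approximately 0.5 moi, and are incubated 44 h before luminescence detection.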
VACV Venus inh: vaccinia inhibition (Venus reporter); Vaccinia virus Venus reporter expression, fluorescence; Potency, µM (series often up to 36.5 µM), for inactives: top-dose activity change, negative = inhibition, usual class: inhibitors; hit rate 0.46% among 330,000; AID 720580; calls by dose curve; tested in A549 cells; also: potency is read from the fitted curve at half-maximal effect; nearly all actives have a fitted effect of over 30% in size
FMDV antiviral: foot and mouth disease virus antiviral activity. FMDV antiviral cell-based qHTS. Potency, µM (highest dose often 57.9 µM), for inactives: at the highest dose activity change, negative = inhibition, hits mostly inhibitors. hit rate 1.2% among 410,000. AID 1159524; calls by dose curve; tested in HEK293T cells; also: read-out not given here; potency is read from the fitted curve at half-maximal effect; nearly all actives have a fitted effect of over 45% in size
Sm TGR block: inhibitors of Schistosoma mansoni thioredoxin glutathione reductase; Q962Y6; purified TGR, DTNB reduction, TNB absorbance 405 nm; Potency, µM (highest dose often 114 µM), inactives show top-dose activity change, negative = inhibition, most hits filed as inhibitors; hit rate 3% among 360,000; AID 485364; also: potency is read from the fitted curve at half-maximal effect; nearly all actives have a fitted effect of over 60% in size
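Kinetic colorimetric format: TGR-catalysed, NADPH-driven DTNB reduction monitored via TNB absorbance. Enzyme dispensed at 20 nM; compound exposure 15 min at room temperature before reaction start.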
Vaccinia mCherry: vaccinia inhibition (mCherry reporter); Vaccinia virus mCherry reporter infection, fluorescence; hit rate 0.63% among 310,000; Potency, µM (doses to about 36.5 µM), inactives show at the highest dose activity change, negative = inhibition, usual class: inhibitors; AID 720579; calls by dose curve; tested in A549 cells; also: potency is read from the fitted curve at half-maximal effect; nearly all actives have a fitted effect of over 35% in size
HCMV antiviral: human cytomegalovirus inhibition | HFF cells, HCMV-luciferase reporter, 72 h; active compounds read low | activity change, negative = inhibition, % at 57.5 µM | hit rate 4.5% among 410,000; in the data active = activity change below about -60%; inconclusive = no clear call, values can overlap the other calls; inactive = above about -39%
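HFF cells seeded 16 h at 37C, treated with compounds, infected with luciferase-reporter HCMV at MOI 1 PFU/cell; luciferase read at 72 h post infection, normalized to buffer-only and Salinomycin controls.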
* = called active by the depositor; i = inactive; u = inconclusive; x = no result shown; [ ] = dose if it differs, or a comment. Hits are enriched below; roughly 9.3% of the tested compounds scored in any of these assays. Unless noted, calls follow the shape of the dose curve; as a rule, active = well fitted curve in the direction sought with a large enough effect; inconclusive = small, poorly fitted or top-dose-only effect, or another doubt; inactive = no such curve, though single readings can be large; an effect the other way counts as inactive or inconclusive. % is scaled to controls: 0 for no effect and ±100 for the full control effect.

SMILES	HCV inhibitor	VACV Venus inh	FMDV antiviral	Sm TGR block	Vaccinia mCherry	HCMV antiviral
COc1ccc(NC(=O)Nc2ccc(N3CCCC3=O)cc2)cc1OC	1%	-11%	x	0%	i	35
O=C(Nc1ccccc1)C1=C[C@@H](C2CCCCC2)C[C@@H](OCc2ccc(CO)cc2)O1	u	-3%	3%	12%	-28%	-60*
COc1ccc(CN2CCN(S(=O)(=O)c3ccccc3)CC2)c(OC)c1OC	10%	-2%	-28%	x	-12%	-23
CS(=O)(=O)N(CC(O)Cn1c2ccccc2c2ccccc21)c1ccccc1 (stereo not given)	1%	u	u	-28%	x	9
Cc1ccc(C(=O)NC(=C(Cl)Cl)S(=O)(=O)c2ccc(Cl)cc2)cc1	u	x	u	x	x	-11
O=C(C[n+]1cc(Br)cc(Br)c1)c1ccc(Cl)cc1	32µM*	-2%	-3%	u	i	71
CCN(CC(O)Cn1c2ccccc2c2ccccc21)S(=O)(=O)c1ccc(C)cc1 (stereo not given)	3.2µM*	x	-8%	-11%	x	12
CCOC(=O)Cc1csc(NC(=S)NC(=O)c2ccc(F)cc2)n1	-6%	-4%	-20%	u	-5%	-62*
CN(CC(=O)Nc1c(Cl)cccc1Cl)C(=O)C1CSC2(C)CCC(=O)N12 (stereo not given)	8%	-15%	-17%	3%	-10%	0
CC(C)c1ccc(S(=O)(=O)NCc2ccc3c(c2)CCN3C(=O)c2ccccc2)cc1	x	-18%	-19%	-12%	-14%	-66*
O=C(/C=C/Sc1ccccc1)c1ccccc1	u	-5%	x	10µM*	-10%	-83*
COc1cccc(-c2cnc3c(NC=O)cc(-c4ccc(OC)cc4OC)cn23)c1	x	u	u	x	u	-92*
O=C1C(Cl)=C(Nc2ccccc2)C(=O)c2ccccc21	u	-1%	40µM*	1µM*	i	0
COc1ccc2nc(SCC(=O)N3CC(=O)Nc4ccccc43)c(C#N)cc2c1	u	u	-20%	-13%	u	-100*
COc1c(-c2ccc(O)c(O)c2)oc2cc(O)cc(O)c2c1=O	-8%	-3%	5%	28µM*	-7%	40
Cc1ccc(S(=O)(=O)Nc2ccc(NC(=O)/C=C/C(=O)O)cc2)cc1	8%	-7%	-10%	50µM*	-18%	1
N[C@@H](Cc1cc(Br)c(O)c(Br)c1)C(=O)O	-8%[8.37 µM]	x	x	25µM*	x	x
CC(=O)C[C@@H](O)CC(=O)[C@@H]1OC(=O)CC/C=C\Cc2ccccc21	10%	-11%	-15%	2%	-15%	31
Cc1ccc(NC(=O)c2ccc(Cl)c(N3C(=O)C=CC3=O)c2)cc1	6%	u	40µM*	0.56µM*	x	-12
O=C(CSc1nnc(-c2ccc(Cl)s2)o1)N1CCOCC1	x	x	x	-7%	x	x
O=C(CCN1CCCCCC1)Nc1cccc(Cl)c1	-6%	-11%	3%	-3%	-8%	-60*
Cc1ccc(Nc2nc3ccccc3[nH]2)nc1	u	u	u	5%	u	-77*
O=C(CCc1ccccn1)NC1CCCc2c1cnn2-c1ccc(F)cc1F (stereo not given)	u	x	-24%	0%	x	u
COc1ccc2[nH]c3c(NCCC4=CCCCC4)ncnc3c2c1	2.8µM*	u	-61%	-6%	u	-89*
Cc1ccc(N2C(=O)c3sc4nnc(C)c(=O)n4c3C2=O)cc1	4%	x	1%	-9%	x	16
SMILES	HCV inhibitor	VACV Venus inh	FMDV antiviral	Sm TGR block	Vaccinia mCherry	HCMV antiviral
CC1(C)CC(=O)C(=CN2CCN(C(=O)c3ccco3)CC2)C(=O)C1	18%	-11%	-18%	u	i	-31
Cc1ccc(C(=O)N(c2ccccc2)C2CC(C)N(C(=O)c3ccco3)c3ccccc32)cc1 (stereo not given)	11µM*	u	-9%	-7%	u	u
CC1(C)CC(NC(=O)COc2ccc(Br)cc2Cl)CC(C)(C)N1	25µM*	x	-31%	-25%	x	-16
CCOC(=O)N1CCN(c2ncc3c(n2)CC(c2ccc(OC)c(OC)c2)CC3=O)CC1 (stereo not given)	x	-12%	14µM*	4.5µM*	-20%	-9
CCN(CC)c1cc(Cl)c2nonc2c1N	10%	-5%	-16%	-2%	-20%	47
Cc1cccc(NC(=O)CN2CCOCC2)c1C	19%	x	6%	52%	x	29
Cc1ccc(C(C)C)c(OCc2ccc(C(=O)N/N=C/c3ccc(O)c(O)c3)cc2)c1	u	u	u	2%	u	u
c1ccc2c(c1)OCC(c1csc3ncnc(N4CCOCC4)c13)O2 (stereo not given)	-12%	-18%	x	8%	i	-60*
COC(=O)C1=C(c2ccc(-c3ccccc3)c(F)c2)C[C@@H]2CC[C@H]1N2C(=O)NCC1CC1	u	u	u	-15%	-29%	-39
CNCC(=O)O	-12%	-16%	-19%	-31%	-3%	u
CCOc1ccc(Cl)cc1S(=O)(=O)N1CCC(C(=O)NCc2ccccn2)CC1	12%	-3%	6%	-14%	-2%	26
Cn1c(SCC(=O)c2ccc(-c3ccccc3)cc2)nnc1-c1ccco1	-13%	x	-2%	6.3µM*	x	-5
Cc1ccc(S(=O)(=O)N2CCN(c3nc(-c4cnccn4)nc4ccccc34)CC2)cc1	x	-10%	x	x	-15%	x
C=CCNCC(=O)Nc1sc2c(c1C(=O)Nc1ccc(OC)cc1OC)CCC2	10µM*	x	-27%	x	x	0
CCOC(=O)C/C(C)=N/NC(=O)CNc1cccc(Cl)c1C	2%	5%	30%	4%	1%	-19
CCOC(=O)Cn1c(=O)n(CC2CCCO2)c2nc(-c3ccc(OC)cc3OC)nc(C(N)=O)c21 (stereo not given)	x	u	-24%	1%	u	13
CCOc1ccc(C(=O)O/N=C(\N)c2ccccn2)cc1	-4%	x	10µM*	6%	x	-91*
O=C(CCN1C(=O)/C(=C\c2ccccc2)SC1=S)Nc1ccc(C(=O)O)cc1	2%	5%	-9%	2%	17%	-8
Cc1ccccc1C(=O)Nc1cc2c(cc1N1CCOCC1)n(C)c(=O)n2C	x	-6%	0%	1%	-10%	38
COc1ccc(C2C(C#N)=C(N)Oc3cc(N)ccc32)cc1 (stereo not given)	-3%	x	9%	3%	x	-12
Cc1ccc(NC(=O)CSc2ccc3nnc(-c4ccccn4)n3n2)cc1	-7%	x	-15%	-7%	x	-33
COc1ccccc1CN(C)CC(=O)Nc1cccc(S(=O)(=O)N2CCCCC2)c1	u	-19%	-21%	9%	u	-24
O=C(CN1CCOc2ccccc21)NC1CC1	21%	4%	-17%	x	-3%	46
c1ccc(CN2C3=NCCN3c3ccccc32)cc1	u	5%	u	0%	i	11
O=C(/C=C/c1ccco1)OCC(=O)c1ccc(OC(F)F)cc1	13%	x	4%	22µM*	x	-34
